A short description of the experiment: inhibitors of HIV fusion peptide binding, primary screen, biochemical, uHTS, fluorescence dequenching (AID 1986). Particulars: cell-free peptide binding, 30 min, stronger effect = higher value.
The mark [1] stands for this setting: measured here: repeat confirmation average inhibition, at 18.6 µM.

The campaign covered roughly 290,000 compounds. About 890 (0.31%) were called active. No stated cut-off is given here; in the data, active means inhibition mostly above about 52% (no sharp cut-off); inactive means mostly below about 76%. This excerpt belongs to a sample that is enriched for actives.

For 47 compounds, inhibition results are on record in PubChem BioAssay AID1986 (Sanford-Burnham Center for Chemical Genomics, 2009).

Broadly, the inhibition is the change of the read-out against control, counted positive when it falls. `O=C(O)CCCCCNC(=O)c1ccc(C(=O)NCCCCCC(=O)O)cc1`: the inhibition (at 20 µM) is 0.3% (inactive).

Regarding `COc1cccc(NC(=O)Cc2c(O)c3ccccc3[nH]c2=O)c1`, the inhibition (at 20 µM) was -2.3% (inactive).

For `Cc1c(OC(C)C(=O)NCCCN2CCCC2=O)ccc2c3c(c(=O)oc12)CCCC3` (stereo not drawn), the inhibition (at 20 µM) was -2.1% (inactive).

As to `CCC1=NN2C(=N)/C(=C\c3cccn3-c3ccc(C)cc3C)C(=O)N=C2S1`, the inhibition (at 20 µM) is 51% (active).

Consider `COC(=O)c1nn(-c2ccc(OC)cc2)ccc1=O`, for which the inhibition (at 20 µM) was -2.9% (inactive).

As to `COc1ccccc1CN1C(=S)SC(C)(C)C1NO` (stereo not drawn), the inhibition (at 20 µM) is -0.5% (inactive).

Regarding `CCOC(=O)c1ccc(NC(=O)c2ccc(CN3CCOCC3)cc2)cc1`, the inhibition (at 20 µM) was -0.8% (inactive).

For `O=C(c1sc2ccccc2c1Cl)N1CCN(CCc2ccccn2)CC1`, the inhibition (at 20 µM) was -0.9% (inactive).

As to `CC(C)CN1CCC(=O)N(CCN=[N+]=[N-])CC1`, for the setting “at 20 µM”, the inhibition is -1.2% (inactive).

With `CN(C)CCNc1oc(-c2ccccc2F)nc1C#N`, where the note is “at 20 µM”, the inhibition is 0.5% (inactive).

On to `Cc1ccc(N=C2NC(=O)/C(=C/c3cn(C)c4ccccc34)S2)cc1C`, for which the inhibition reads like this: (at 20 µM) 74.7% (active); under setting [1], 73.2%.

With `Cc1cccn2c(=O)c(/C=C3\SC(=S)NC3=O)c(NCCCN3CCOCC3)nc12`, the inhibition by setting is: (at 20 µM) 75.8% (inactive); under setting [1], 7.4%.

`C=CCN1C(=O)/C(=C/c2ccc(N(C)C)cc2)S/C1=N\c1nnc(CC)s1`: for the setting “at 20 µM”, the inhibition was 61.5% (active).

`COc1cc(/C=C2\C(=N)N3N=C(S(=O)(=O)CC(C)C)SC3=NC2=O)ccc1OC(=O)c1ccco1`: under “at 20 µM”, the inhibition is 70.2% (active).

For `CCN(CC)c1ccc2c(Cl)cc(=O)oc2c1`, the inhibition (at 20 µM) is 3.7% (inactive).

`COc1ccc([N+](=O)[O-])cc1NC(=O)COC(C)=O`: the inhibition (at 20 µM) is -1.8% (inactive).

As to `CC1=CC(=C(C#N)c2nc3ccccc3s2)C=C(C)N1c1ccc(F)cc1`, the inhibition (at 20 µM) is 66.4% (active).

As to `CCN1CCN(S(=O)(=O)CC2(C)C3CCC2(C)C(=O)C3Br)CC1` (stereo not drawn), the inhibition (at 20 µM) is -1.8% (inactive).

`CCC1(c2ccccc2)NC(=O)N(CC(=O)Nc2ccc(OC)nc2)C1=O` (stereo not drawn): for the setting “at 20 µM”, the inhibition was 116% (active).

For `Cc1ccc(C)c(NC(=O)CSc2nnc(C3CCCCC3)o2)c1`, the inhibition (at 20 µM) was -1.1% (inactive).

Take `Cc1cccc(C)c1OCc1cc(C(=O)NCc2ccc(Cl)s2)no1`: the inhibition (at 20 µM) is 0.7% (inactive).

Turning to `COc1cc(C(=O)Oc2cc(C)[nH]c(=O)c2[N+](=O)[O-])cc(OC)c1OC`, the inhibition (at 20 µM) was 0.4% (inactive).

Consider `COc1ccc(O)c(/C=c2/sc3nc4cc(C)c(C)cc4n3c2=O)c1`, for which the inhibition (at 20 µM) was -3.1% (inactive).

On to `c1ccc(C2=Nc3c(ccc4ccccc34)C(c3ccncc3)=NN2)cc1`, for which, where the note is “at 20 µM”, the inhibition was -3% (inactive).

Regarding `COc1cc(/C=C2/SC(=O)NC2=O)ccc1Oc1ccc([N+](=O)[O-])cc1[N+](=O)[O-]`, the inhibition (at 20 µM) was 74.1% (inactive) and the inhibition under setting [1] worked out at 9.9%.

On to `Cc1cc(/C=C(/C#N)c2nc3ccccc3[nH]2)c(C)n1-c1ccccc1C(=O)O`, for which the inhibition (at 20 µM) was 9.7% (inactive).

`Cc1cc(NC(=O)CSCC(=O)N(c2cccc(Cl)c2)C(C(=O)NC2CCCCC2)c2ccc(O)c(O)c2)no1` (stereo not drawn): where the note is “at 20 µM”, the inhibition was 11.2% (inactive).

On to `CC1CCN(S(=O)C23CC4CC(CC(C4)C2)C3)CC1` (stereo not drawn), for which the inhibition (at 20 µM) is 1.3% (inactive).

For `O=c1cc2oc3cc(O)c(O)cc3c(-c3ccccc3O)c-2cc1O`, the inhibition (at 20 µM) was 148% (inactive).

Turning to `CN(C)c1cccc(C(=O)NNC(=S)NC2CC3CCC2C3)c1` (stereo not drawn), for the setting “at 20 µM”, the inhibition was -1.9% (inactive).

Take `Cn1nc(C(F)(F)F)cc1-c1ccc(/C=C(\C#N)C(=O)c2ccccc2)s1`: the inhibition is, setting by setting: (at 20 µM) 92% (active); under setting [1], 179%.

On to `O=C(O)c1cc(-c2ccco2)nc2cc3ccccc3cc12`, for which the inhibition (at 20 µM) was 35.7% (inactive).

On to `N=C1/C(=C\c2coc3ccccc3c2=O)C(=O)N=C2SC=CN12`, for which the inhibition (at 20 µM) is 146% (inactive).

Turning to `Cc1cc(C)c(S(=O)(=O)/N=C2\C=C(NS(=O)(=O)c3ccccc3)C(=O)c3ccccc32)c(C)c1`, the inhibition is 68.3% (inactive) (at 20 µM) and 42.3% under setting [1].

Take `COc1cc(/C=C2\C(=O)NN(c3ccc(C)cc3)C2=O)cc([N+](=O)[O-])c1O`: the inhibition (at 20 µM) was 38% (inactive).

As for `Cc1cc(C)cc(NC(=O)c2cccn2-c2ncc(C(F)(F)F)cc2Cl)c1`, the inhibition (at 20 µM) is 2.6% (inactive).

As for `NC(=O)c1c(NC(=O)C2COc3ccccc3O2)sc2c1CCN(Cc1ccccc1)C2` (stereo not drawn), the inhibition (at 20 µM) is 103% (active) and the inhibition under setting [1] came to 54%.

Take `CCCCC(CCC(=O)O)(C(=O)OCC)c1csc(Nc2ccc(C)cc2)n1` (stereo not drawn): the inhibition (at 20 µM) is 13.4% (inactive).

For the compound `CC1CCN(S(=O)(=O)c2ccc(C(=O)OC(C)C(=O)NC3CCCCC3C)cc2)CC1` (stereo not drawn), for the setting “at 20 µM”, the inhibition was 20% (inactive).

As for `CCN1C(=O)/C(=C/c2ccc(N3CCCC3)cc2)NC1=S`, the inhibition (at 20 µM) was 149% (inactive).

For the compound `Cc1ccc(C)c(S(=O)(=O)NCCCn2ccnc2)c1`, the inhibition (at 20 µM) is -0.3% (inactive).

Turning to `CCCCN(C)CCNC(=O)CN1C(=O)CSc2ccc(S(=O)(=O)N3CCOCC3)cc21`, the inhibition (at 20 µM) is 1% (inactive).

`C#CCOCCOCCOCCNc1nc(N2CCN(C(=O)[C@H]([C@@H](C)CC)n3cc([C@@H](N)CC(C)C)nn3)CC2)nc(N2CCN(C(=O)[C@H](CCCCN)n3cc([C@@H](N)CO)nn3)CC2)n1`: the inhibition (at 20 µM) was -1.1% (inactive).

As to `CCCC1Nc2ccc(C(=O)O)cc2C2C=CCC12` (stereo not drawn), the inhibition (at 20 µM) is 49.7% (inactive).

Turning to `Cc1ccc(/C=C(\C#N)C(=O)NC(C)c2ccccc2)o1` (stereo not drawn), under “at 20 µM”, the inhibition is 0.2% (inactive).

As to `CCOc1cc(/C=N/NC(=O)Cc2ccc(C(F)(F)F)cc2[N+](=O)[O-])c(Br)cc1OC`, the inhibition (at 20 µM) was 0.7% (inactive).

For `Cc1ccccc1/C=C1\SC(=S)N(/N=C/c2cc([N+](=O)[O-])ccc2O)C1=O`, for the setting “at 20 µM”, the inhibition is 26.8% (inactive).
